Source: the supplement of paper PMC6992640
Structures can show the parent of a compound that is named as a salt. ± gives the standard deviation of the averaged measurements.

Key:
Experiment in all cases: cell viability (% of vehicle); higher = less cytotoxic
Details in all cases: 10 µM; 72 h
[1] = test system: HCI01 (cells of a triple-negative basal-like breast cancer xenograft)
[2] = test system: HCI03 (cells of an ER-positive luminal breast cancer xenograft)
[3] = test system: HCI09 (cells of a triple-negative luminal androgen receptor type breast cancer xenograft)
[4] = test system: HCI11 (cells of an ER-positive luminal breast cancer xenograft)
[5] = test system: HCI13 (cells of an ER-positive luminal breast cancer xenograft)
[6] = test system: HCI16 (cells of a triple-negative basal-like breast cancer xenograft)
[7] = test system: UCD52 (cells of a triple-negative basal-like breast cancer xenograft)
[8] = test system: WHIM2 (cells of a triple-negative basal-like breast cancer xenograft)
[9] = test system: WHIM30 (cells of a triple-negative basal-like breast cancer xenograft)
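Also: PDX cells carrying CMV promoter-driven luciferase, viability read as total photon flux per second by IVIS imaging following D-luciferin, vehicle control 0.1% DMSO.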

SMILES | cell viability [1] | cell viability [2] | cell viability [3] | cell viability [4] | cell viability [5] | cell viability [6] | cell viability [7] | cell viability [8] | cell viability [9]
CCNC1(C(N)=O)CCN(c2ncnc3c2nc(-c2ccccc2Cl)n3-c2ccc(Cl)cc2)CC1.Cl | 83 ± 14 | 86 | 39.3 ± 16 | 75 | 81 ± 13 | 92.1 | 63.4 ± 1.6 | 89.6 ± 5.2 | 109 ± 9.3
O=C(O)Cc1ccccc1Nc1c(Cl)cccc1Cl [Diclofenac] | 92.9 ± 26 | 123 | 84.8 ± 15 | 96.8 | 114 ± 31 | 127 | 90.6 ± 16 | 87.4 ± 0.94 | 92.1 ± 4.7
C[N+](C)(C)CC(O)CC(=O)O.[Cl-] (racemic) [DL-Carnitine HCl] | 111 ± 35 | 112 | 120 ± 37 | 101 | 113 ± 5.4 | 147 | 102 ± 13 | 114 ± 25 | 132 ± 11
O=C(C=Cc1ccc(O)c(O)c1)OC1CC(O)(C(=O)O)CC(O)C1O (configuration not stated) [Chlorogenic acid] | 104 ± 3.3 | 153 | 119 ± 45 | 95.8 | 107 ± 6.4 | 116 | 113 ± 2.8 | 101 ± 14 | 77 ± 12
COC(=O)C=CC(=O)OC [Dimethyl Fumarate] | 126 ± 22 | 129 | 104 ± 5.7 | 95.4 | 70.4 ± 15 | 113 | 94.6 ± 3.6 | 134 ± 30 | 128 ± 18
O=C(NCC1CN(c2ccc(N3CCOCC3=O)cc2)C(=O)O1)c1ccc(Cl)s1 (configuration not stated) [Rivaroxaban] | 114 ± 11 | 119 | 89.9 ± 3.4 | 105 | 130 ± 15 | 94.8 | 85.2 ± 13 | 109 ± 9 | 117 ± 15
Cc1ccnc(NS(=O)(=O)c2ccc(N)cc2)n1 [Sulfamerazine] | 100 ± 36 | 131 | 88.41 ± 0.75 | 84.2 | 103 ± 8.7 | 111 | 86.8 ± 8.5 | 75.2 ± 10 | 99.5 ± 6
CNCCC(Oc1ccccc1C)c1ccccc1.Cl (configuration not stated) [Atomoxetine HCl] | 119 ± 8.9 | 145 | 111 ± 11 | 108 | 105 ± 3.7 | 130 | 85 ± 3.7 | 88.7 ± 17 | 180 ± 28
O=C([O-])Cc1ccccc1Nc1c(Cl)cccc1Cl.[Na+] [Diclofenac Sodium] | 94.9 ± 18 | 120 | 81.3 ± 5.4 | 73.9 | 105 ± 26 | 111 | 73.6 ± 8.9 | 90.2 ± 14 | 81.348 ± 0.07
CC(C(=O)[O-])c1cccc(Oc2ccccc2)c1.CC(C(=O)[O-])c1cccc(Oc2ccccc2)c1.[Ca+2] (configuration not stated) [Fenoprofen Calcium] | 112 ± 34 | 100 | 101 ± 7.6 | 94.3 | 121 ± 16 | 105 | 83 ± 3.5 | 98.7 ± 7.4 | 169 ± 11
OCCOCCN1CCN(C2=Nc3ccccc3Sc3ccccc32)CC1 [Quetiapine] | 122 ± 13 | 109 | 94.9 ± 23 | 94.1 | 116 ± 8.1 | 94.1 | 101 ± 4 | 104 ± 5.5 | 131 ± 13
CC(N)(Cc1ccc(O)c(O)c1)C(=O)O (configuration not stated) [Methyldopa] | 95.3 ± 9.9 | 96.8 | 95.5 ± 7.2 | 63.1 | 126 ± 11 | 127 | 91.1 ± 2.8 | 112 ± 1.3 | 96.2 ± 3.6
Cc1ncc([N+](=O)[O-])n1CC(C)O (configuration not stated) [Secnidazole] | 57.6 ± 32 | 133 | 82.6 ± 1.1 | 89.3 | 103 ± 11 | 114 | 79.3 ± 1.8 | 92.4 ± 20 | 149 ± 20
COc1ccc(CNc2nc(N3CCCC3CO)ncc2C(=O)NCc2ncccn2)cc1Cl (configuration not stated) [Avanafil] | 155 ± 7.5 | 117 | 102 ± 23 | 143 | 123 ± 11 | 121 | 104 ± 15 | 130 ± 2.6 | 135 ± 7.5
CC(NC(=O)Cc1cc(F)cc(F)c1)C(=O)NC(C(=O)OC(C)(C)C)c1ccccc1 (configuration not stated) | 111 ± 14 | 115 | 64.1 ± 6.3 | 104 | 116 ± 9.7 | 130 | 60.1 ± 2.1 | 74.18 ± 0.26 | 123 ± 25
COc1cc2c(cc1OC)C(=O)C(CC1CCN(Cc3ccccc3)CC1)C2.Cl (configuration not stated) [Donepezil HCl] | 137 ± 8.8 | 89.9 | 113 ± 5 | 106 | 152.6 ± 0.61 | 147 | 66.1 ± 6.9 | 86.1 ± 4 | 107 ± 14
CC1(C)OC2COC3(COS(N)(=O)=O)OC(C)(C)OC3C2O1 (configuration not stated) [Topiramate] | 103 ± 19 | 128 | 95.2 ± 20 | 138 | 133 ± 1.9 | 115 | 78.8 ± 6.2 | 105 ± 16 | 110 ± 5.4
Cc1cn(C2C=CC(CO)O2)c(=O)[nH]c1=O (configuration not stated) [Stavudine (d4T)] | 112 ± 12 | 115 | 110 ± 14 | 91 | 82.13 ± 0.67 | 117 | 104 ± 11 | 95.9 ± 9.4 | 127 ± 5
